In PubChem BioAssay (EPA / NIEHS) one finds outcome and AC50 data, which are given here for five molecules.

Records with an inconclusive call do not appear. The source made the active and inactive calls. The calls were made as follows, unless noted: active = hit-call score of the fitted dose curve at least 0.9, where 1 is the maximum; inconclusive = response in the unintended direction; inactive = score below 0.9.

Read-out in experiment [1]: alkyl and aryl transferase (GSTA2), GSTA2 (gene 2939)
Put plainly: CLD_GSTA2_6hr: CellzDirect (CLD) Gene Expression Assay for alkyl and aryl transferase (GSTA2) at 6 hours (AID 2283666). The procedure, abridged: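 GSTA2 transcript induction at 6 h, quantified by nuclease protection (qNPA) with chemiluminescent detection, in human liver primary hepatocytes exposed to several compound concentrations with 0.2% DMSO as baseline; phase-contrast morphology annotated apparent cytotoxicity.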

Experiment [2] in a line: Tanguay_ZF_120hpf_TR_legacy: (Legacy) Oregon State University Tanguay Lab 120 Hour Post-fertilization zebrafish Assay for Touch Response (AID 2283667). The method, boiled down: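 Readout is presence or absence of touch response in 120 hpf zebrafish larvae, assessed by brightfield observation after continuous static exposure at 28C. Final vehicle was 0.64% (vol/vol) DMSO.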

Read-out in experiment [3]: organic anion transporter (SLCO1B1), SLCO1B1 (gene 10599)
Put plainly: CLD_SLCO1B1_6hr: CellzDirect (CLD) Gene Expression Assay for organic anion transporter (SLCO1B1) at 6 hours (AID 2283668).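 Also: active means mRNA induction above DMSO baseline.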 The procedure, abridged: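 SLCO1B1 mRNA induction measured 6 h after dosing by quantitative nuclease protection with chemiluminescent read-out, in human primary hepatocyte cultures given chemicals at several concentrations (vehicle 0.2% DMSO). Increase over DMSO baseline fitted; morphology-based cytotoxicity annotated yes/no.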

Read-out in experiment [4]: glucuronosyltransferase (UGT1A1), UGT1A1 (gene 54658)
Put plainly: CLD_UGT1A1_6hr: CellzDirect (CLD) Gene Expression Assay for glucuronosyltransferase (UGT1A1) at 6 hours (AID 2283672). The procedure, abridged: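 UGT1A1 mRNA induction, read by quantitative nuclease protection assay, 6 h after dosing primary human hepatocytes (two donors, 0.2% DMSO vehicle). Gain of signal fitted relative to vehicle.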

Read-out in experiment [5]: xenobiotic metabolism (CYP1A1), CYP1A1 (gene 1543)
The experiment can be described thus: CLD_CYP1A1_24hr: CellzDirect (CLD) Gene Expression Assay for xenobiotic metabolism (CYP1A1) at 24 hours (AID 2283673).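 Also: CYP1A1 mRNA level by quantitative nuclease protection with chemiluminescence.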 The method, boiled down:
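Transcript levels were read at 24 h by qNPA chemiluminescence in human liver primary cells. Cells got daily fresh dosing at multiple concentrations (vehicle 0.2% DMSO). Induction fitted upward against DMSO; phase-contrast cytotoxicity annotated.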

Experiment [6] in a line: CLD_ACTIN_6hr: CellzDirect (CLD) Gene Expression Assay for Baseline Control (Actin) at 6 hours (AID 2283676).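 Also: active means increased actin mRNA relative to DMSO vehicle.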 The method, boiled down: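 Baseline actin transcript level measured by qNPA (S1 nuclease protection, chemiluminescence) in human hepatocyte cultures 6 h after chemical exposure; 0.2% DMSO vehicle as reference, cytotoxicity noted from morphology.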
Experiment [7] is described as follows: CCTE_Padilla_ZF_144hpf_TERATOSCORE: (Legacy) CCTE's 144 Hour Post-fertilization zebrafish Assay Teratoscore, Padilla Lab (AID 2283679; active = hit-call score of the fitted dose curve at least 0.9, where 1 is the maximum; inactive = score below 0.9;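 also: zebrafish embryos with chorions exposed by immersion from 6-8 hpf to 5 dpf with daily renewal; teratogenicity score from eye scoring of death hatching and malformations at 144 hpf; higher score means more developmental defects relative to DMSO baseline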). The method, boiled down: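 Larvae scored by eye at 144 hpf for death, hatching and malformations after a day in clean Hanks'. Before that, daily-renewed exposure at 80 uM (0.4% DMSO, 26C) from roughly 6-8 hpf through 5 dpf, 4 embryos per chemical.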

Read-out in experiment [8]: ABC Transporter (ABCB1), ABCB1 (gene 5243)
The experiment can be described thus: CLD_ABCB1_24hr: CellzDirect (CLD) Gene Expression Assay for ABC Transporter (ABCB1) at 24 hours (AID 2283684).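 As to AC50: potency for increase in ABCB1 mRNA relative to DMSO vehicle.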 The method, boiled down:
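ABCB1 mRNA induction versus 0.2% DMSO vehicle was read by qNPA chemiluminescence at 24 h. Cultured human hepatocytes from two donor preparations received daily fresh dosing, and phase-contrast cytotoxicity calls were annotated alongside the data.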

Read-out in experiment [9]: Broad substrate specificity ATP-binding cassette transporter ABCG2 (Homo sapiens) (UniProt Q9UNQ0)
Put plainly: CLD_ABCG2_24hr: CellzDirect (CLD) Gene Expression Assay for ABC Transporter (ABCG2) at 24 hours (AID 2283685). The method, boiled down:
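ABCG2 mRNA induction, read as gain of chemiluminescent signal over 0.2% DMSO, was measured by quantitative nuclease protection at 24 h. Cultured human liver hepatocytes were given fresh dosing solutions of test chemicals at several concentrations each day.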

Read-out in experiment [10]: Cytochrome P450 2B6 (Homo sapiens) (UniProt P20813)
The experiment can be described thus: CLD_CYP2B6_24hr: CellzDirect (CLD) Gene Expression Assay for xenobiotic metabolism (CYP2B6) at 24 hours (AID 2283686). The procedure, abridged:
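qNPA chemiluminescent measurement of mRNA at 24 hours in human primary hepatocyte cultures from two donor preparations, with daily fresh dosing and 0.2% DMSO vehicle as baseline. Morphology-based cytotoxicity flagged yes/no.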

Read-out in experiment [11]: ABC Transporter (ABCB1), ABCB1 (gene 5243)
Put plainly: CLD_ABCB1_48hr: CellzDirect (CLD) Gene Expression Assay for ABC Transporter (ABCB1) at 48 hours (AID 2283695).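 As to AC50: potency for induction meaning increase of mRNA over DMSO vehicle.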 The procedure, abridged: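 ABCB1 mRNA was measured by quantitative nuclease protection assay (chemiluminescence) 48 h after dosing. Human hepatocyte cultures from two separate donors received fresh dosing solutions daily for two days, with 0.2% DMSO as vehicle. Positive-direction fit against DMSO.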

Read-out in experiment [12]: Cytochrome P450 (CYP24A1_1), CYP24A1 (gene 1591)
Put plainly: LTEA_HepaRG_CYP24A1_1: Life Technologies and Expression Analysis (LTEA) Assay for Cytochrome P450 (CYP24A1_1) using HepaRG (AID 2283671; active = hit-call score of the fitted dose curve at least 0.9, where 1 is the maximum; inactive = score below 0.9). As to conditions: mRNA level, 48 h; actives raise or lower the signal. The method, boiled down: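 Cultures of human HepaRG were treated in duplicate for 48 h (0.5% DMSO vehicle, highest dose 100 uM). CYP24A1 mRNA by qRT-PCR, normalized to ACTB, GAPDH, POLR2A.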

Read-out in experiment [13]: ABC Transporter (ABCB11), ABCB11 (gene 8647)
The experiment can be described thus: CLD_ABCB11_24hr: CellzDirect (CLD) Gene Expression Assay for ABC Transporter (ABCB11) at 24 hours (AID 2283674; active = hit-call score of the fitted dose curve at least 0.9, where 1 is the maximum; inactive = score below 0.9). The method, boiled down:
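ABCB11 transcript was quantified by qNPA chemiluminescence in cultured human liver hepatocytes 24 hours after dosing. Fresh dosing solutions were applied on consecutive days, against a 0.2% DMSO vehicle. Cytotoxicity was noted by phase-contrast morphology.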

Read-out in experiment [14]: ABC Transporter (ABCB11), ABCB11 (gene 8647)
The experiment can be described thus: CLD_ABCB11_6hr: CellzDirect (CLD) Gene Expression Assay for ABC Transporter (ABCB11) at 6 hours (AID 2283675).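 Also: hits raise ABCB11 mRNA level so AC50 marks induction.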 The procedure, abridged: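 Read-out was ABCB11 mRNA gain of signal by quantitative nuclease protection assay, relative to 0.2% DMSO vehicle, 6 h post-dose. Cells were primary human hepatocytes from two donors, treated across multiple concentrations; phase-contrast cytotoxicity noted yes/no.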

Read-out in experiment [15]: xenobiotic metabolism (CYP1A2), CYP1A2 (gene 1544)
The experiment can be described thus: CLD_CYP1A2_24hr: CellzDirect (CLD) Gene Expression Assay for xenobiotic metabolism (CYP1A2) at 24 hours (AID 2283683). The method, boiled down:
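CYP1A2 mRNA induction measured by quantitative nuclease protection (chemiluminescent) in human primary hepatocytes 24 h after multi-concentration chemical dosing with daily fresh solutions. DMSO (0.2%) baseline; positive-direction fitting; morphology-based cytotoxicity noted.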

Read-out in experiment [16]: sulfotransferase (SULT2A), SULT2A1 (gene 6822)
The experiment can be described thus: CLD_SULT2A_24hr: CellzDirect (CLD) Gene Expression Assay for sulfotransferase (SULT2A) at 24 hours (AID 2283694). The method, boiled down:
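mRNA is measured by qNPA: probe hybridisation, S1 nuclease digestion, chemiluminescence, in lysates from human primary hepatocytes harvested 24 h after daily dosing. Vehicle was 0.2% DMSO. Phase-contrast microscopy flagged cytotoxicity (yes/no).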

Read-out in experiment [17]: Cytochrome P450 2C19 (Homo sapiens) (UniProt P33261)
Put plainly: CLD_CYP2C19_6hr: CellzDirect (CLD) Gene Expression Assay for xenobiotic metabolism (CYP2C19) at 6 hours (AID 2283678). The procedure, abridged:
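CYP2C19 transcript induction was quantified by quantitative nuclease protection assay with chemiluminescent read-out, 6 h after dosing. Cells were primary human hepatocytes from two donor preparations, given fresh dosing solutions daily in 0.2% DMSO vehicle. Activity was relative to DMSO.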

Read-out in experiment [18]: Cytochrome P450 2C19 (Homo sapiens) (UniProt P33261)
Put plainly: CLD_CYP2C19_24hr: CellzDirect (CLD) Gene Expression Assay for xenobiotic metabolism (CYP2C19) at 24 hours (AID 2283687).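 Also: activity means mRNA induction above DMSO vehicle baseline.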 The procedure, abridged:
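CYP2C19 mRNA was quantified by qNPA chemiluminescence after 24 h of daily dosing of cultured human primary hepatocytes from two donors; vehicle was 0.2% DMSO, and increases over DMSO baseline were fitted.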

Read-out in experiment [19]: organic anion transporter (SLCO1B1), SLCO1B1 (gene 10599)
Put plainly: CLD_SLCO1B1_24hr: CellzDirect (CLD) Gene Expression Assay for organic anion transporter (SLCO1B1) at 24 hours (AID 2283690). The procedure, abridged: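 SLCO1B1 mRNA induction read at 24 h by quantitative nuclease protection assay (chemiluminescence), analyzed against DMSO baseline. Human hepatocyte cultures from separate donors received fresh dosing solutions daily; vehicle 0.2% DMSO; cytotoxicity flagged by phase-contrast morphology.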

Read-out in experiment [20]: Cytochrome P450 3A4 (Homo sapiens) (UniProt P08684)
The experiment can be described thus: CLD_CYP3A4_6hr: CellzDirect (CLD) Gene Expression Assay for xenobiotic metabolism (CYP3A4) at 6 hours (AID 2283680). The procedure, abridged: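 CYP3A4 mRNA induction, 6 h after dosing of cultured primary human hepatocytes from two donors, read by quantitative nuclease protection (qNPA, chemiluminescence). Vehicle 0.2% DMSO as baseline; morphology-based cytotoxicity annotated yes/no.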

Sequence of Cytochrome P450 2C19 (Homo sapiens) (P33261 whole entry, looked up): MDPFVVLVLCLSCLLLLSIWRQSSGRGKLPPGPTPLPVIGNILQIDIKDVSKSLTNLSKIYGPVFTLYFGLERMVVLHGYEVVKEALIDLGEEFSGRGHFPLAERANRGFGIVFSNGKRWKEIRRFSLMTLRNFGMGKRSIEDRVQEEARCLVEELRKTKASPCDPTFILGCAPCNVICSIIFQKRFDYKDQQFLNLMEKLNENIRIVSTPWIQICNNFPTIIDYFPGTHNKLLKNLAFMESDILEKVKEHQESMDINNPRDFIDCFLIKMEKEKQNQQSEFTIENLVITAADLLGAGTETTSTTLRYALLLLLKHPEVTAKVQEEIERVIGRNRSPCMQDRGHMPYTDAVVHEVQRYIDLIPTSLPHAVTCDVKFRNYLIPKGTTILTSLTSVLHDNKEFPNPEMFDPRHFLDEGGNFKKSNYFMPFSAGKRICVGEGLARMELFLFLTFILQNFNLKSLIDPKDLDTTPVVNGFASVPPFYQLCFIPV
Sequence of Broad substrate specificity ATP-binding cassette transporter ABCG2 (Homo sapiens) (Q9UNQ0 whole entry, looked up): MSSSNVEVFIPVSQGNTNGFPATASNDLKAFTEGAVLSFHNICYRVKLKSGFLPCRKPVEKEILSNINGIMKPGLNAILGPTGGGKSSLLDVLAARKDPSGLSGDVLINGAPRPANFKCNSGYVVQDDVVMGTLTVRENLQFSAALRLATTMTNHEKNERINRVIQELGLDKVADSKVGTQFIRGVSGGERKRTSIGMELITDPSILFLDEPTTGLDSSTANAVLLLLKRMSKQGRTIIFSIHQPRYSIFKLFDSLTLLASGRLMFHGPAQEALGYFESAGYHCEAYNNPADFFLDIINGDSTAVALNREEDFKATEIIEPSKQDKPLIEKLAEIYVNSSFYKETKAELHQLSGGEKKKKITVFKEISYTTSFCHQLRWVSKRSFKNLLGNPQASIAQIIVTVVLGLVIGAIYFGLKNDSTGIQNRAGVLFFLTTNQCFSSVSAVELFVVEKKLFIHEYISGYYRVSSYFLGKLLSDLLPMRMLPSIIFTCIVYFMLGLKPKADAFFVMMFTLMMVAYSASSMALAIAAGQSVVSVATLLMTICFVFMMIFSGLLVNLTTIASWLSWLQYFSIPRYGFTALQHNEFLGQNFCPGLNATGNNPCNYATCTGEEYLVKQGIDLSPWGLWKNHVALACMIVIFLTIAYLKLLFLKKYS
Sequence of Cytochrome P450 3A4 (Homo sapiens) (P08684 whole entry, looked up): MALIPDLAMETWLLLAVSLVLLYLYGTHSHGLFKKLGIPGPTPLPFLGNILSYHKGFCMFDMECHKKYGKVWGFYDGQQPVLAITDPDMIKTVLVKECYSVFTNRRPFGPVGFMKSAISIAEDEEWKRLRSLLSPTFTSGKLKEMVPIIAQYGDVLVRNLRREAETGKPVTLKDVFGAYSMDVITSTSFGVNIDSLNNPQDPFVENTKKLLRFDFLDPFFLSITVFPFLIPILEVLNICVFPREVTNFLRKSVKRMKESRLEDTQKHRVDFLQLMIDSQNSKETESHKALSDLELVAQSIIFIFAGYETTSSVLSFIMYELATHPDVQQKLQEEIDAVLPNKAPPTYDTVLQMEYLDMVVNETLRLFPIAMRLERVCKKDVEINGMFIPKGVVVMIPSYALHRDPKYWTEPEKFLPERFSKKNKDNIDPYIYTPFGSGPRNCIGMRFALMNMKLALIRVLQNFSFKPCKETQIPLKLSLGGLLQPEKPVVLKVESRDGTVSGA

Turning to `C=CCOC(Cn1ccnc1)c1ccc(Cl)cc1Cl` (configuration not stated), the molecule was called inactive in [1], in [2], in [3], in [4], in [6] and in experiment [8]. Also, the result in [9] was inactive. Moreover, the AC50 is 1.07 µM (active) in experiment [5], 2.91 µM (active) in [7], 0.135 µM (active) in [10] and 36.9 µM (active) in [11].
As for `N#CSCSc1nc2ccccc2s1`, the molecule was classed as inactive in experiment [1], in experiment [2], in [12], in experiment [4], in experiment [13] and in [14]. Besides, the outcome in experiment [6], in experiment [8], in experiment [9], in [10], in [16] and in experiment [11] was inactive. Also, the AC50 in experiment [5] is 4.74 µM (active); in experiment [15], 7.18 µM (active).
Turning to `CCC(C)OC(=O)N1CCCCC1CCO` (configuration not stated), the molecule was called inactive in experiment [1], in [2], in experiment [3], in experiment [4], in [13] and in experiment [14]. Moreover, the outcome in experiment [6], in experiment [17], in experiment [15], in experiment [8], in experiment [9] and in experiment [10] was inactive. The result in experiment [18], in experiment [19], in experiment [16] and in experiment [11] was inactive.
In the case of `COc1c(Cl)ccc(Cl)c1C(=O)O`, the result in experiment [1], in experiment [2], in [3], in experiment [4], in [5] and in experiment [14] was inactive. The call in [6], in experiment [17], in experiment [20], in [15], in experiment [8] and in [9] was inactive. In addition, the molecule was classed as inactive in experiment [18], in [16] and in [11].
Regarding `COC(=O)c1ccc(I)cc1S(=O)(=O)NC(=O)Nc1nc(C)nc(OC)n1`, the molecule was classed as inactive in [1], in experiment [3], in experiment [4], in experiment [5], in [13] and in [14]. The result in [6], in experiment [17], in experiment [15], in experiment [9], in experiment [10] and in [18] was inactive. The molecule was called inactive in [19] and in experiment [11]. Besides, the AC50 in experiment [20] is 0.348 µM (active); in experiment [8] it was 20 µM (active).

One may read the AC50 as the concentration at which the activity in the assay is half-maximal.
